Laboratory results taken from PubChem BioAssay (EPA / NIEHS).
Inconclusive results are not listed. Activity calls are given as the source filed them. The calls were made as follows, unless noted: active = hit-call score of the fitted dose curve at least 0.9, where 1 is the maximum; inconclusive = response in the unintended direction; inactive = score below 0.9.

Columns and labels:
[1] = molecular target: human Retinoid X Receptor beta (RXRb), RXRB (gene 6257) (UniProt P28702); test: ATG_RXRb_TRANS: Attagene TRANS-FACTORIAL HepG2 Assay for human Retinoid X Receptor beta (RXRb) (AID 2283013)
human Retinoid X Receptor beta (RXRb), RXRB (gene 6257), sequence (P28702 whole entry, looked up, the tested form may be a part): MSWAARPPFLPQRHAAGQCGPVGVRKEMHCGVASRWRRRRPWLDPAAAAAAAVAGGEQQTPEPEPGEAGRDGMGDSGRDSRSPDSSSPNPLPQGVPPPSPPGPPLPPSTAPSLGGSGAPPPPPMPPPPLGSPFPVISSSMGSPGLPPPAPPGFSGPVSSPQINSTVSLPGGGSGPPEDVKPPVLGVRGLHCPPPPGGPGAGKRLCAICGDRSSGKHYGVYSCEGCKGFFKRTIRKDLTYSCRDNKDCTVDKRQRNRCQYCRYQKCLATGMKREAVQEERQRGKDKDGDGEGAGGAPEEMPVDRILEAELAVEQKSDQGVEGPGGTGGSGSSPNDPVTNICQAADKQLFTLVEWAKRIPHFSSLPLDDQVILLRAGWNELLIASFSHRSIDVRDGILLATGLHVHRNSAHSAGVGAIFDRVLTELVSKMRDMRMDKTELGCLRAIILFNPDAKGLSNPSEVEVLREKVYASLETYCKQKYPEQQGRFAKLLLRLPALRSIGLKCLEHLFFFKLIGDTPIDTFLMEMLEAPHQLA
Summary of the method: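 Readout is reporter transcript induction after 24 h dosing. It is measured by RT-PCR of total RNA followed by fluorescent capillary electrophoresis. HepG2 liver cells carry transfected multiple reporter units driven by an exogenous RXRb-Gal4 fusion; activity is relative to DMSO.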

[2] = molecular target: human Thyroid Receptor alpha (THRa1), THRA (gene 7067) (UniProt P10827); test: ATG_THRa1_TRANS: Attagene TRANS-FACTORIAL HepG2 Assay for human Thyroid Receptor alpha (THRa1) (AID 2283014)
human Thyroid Receptor alpha (THRa1), THRA (gene 7067), sequence (P10827 whole entry, looked up, the tested form may be a part): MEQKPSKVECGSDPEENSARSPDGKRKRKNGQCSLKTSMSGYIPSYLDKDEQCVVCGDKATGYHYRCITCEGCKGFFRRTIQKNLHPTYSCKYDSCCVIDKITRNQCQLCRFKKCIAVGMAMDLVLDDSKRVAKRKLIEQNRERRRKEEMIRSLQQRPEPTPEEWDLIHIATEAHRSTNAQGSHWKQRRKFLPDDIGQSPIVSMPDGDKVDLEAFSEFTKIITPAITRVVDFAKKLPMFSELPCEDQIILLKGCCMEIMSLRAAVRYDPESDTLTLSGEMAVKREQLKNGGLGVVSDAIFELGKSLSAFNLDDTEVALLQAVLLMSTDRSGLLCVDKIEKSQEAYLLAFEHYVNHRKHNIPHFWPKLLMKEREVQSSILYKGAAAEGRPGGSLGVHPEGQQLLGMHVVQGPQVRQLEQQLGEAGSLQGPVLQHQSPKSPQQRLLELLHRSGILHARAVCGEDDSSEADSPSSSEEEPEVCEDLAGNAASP
Summary of the method: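 Measured here is mRNA from a GAL4-UAS reporter in transfected HepG2 cells carrying a Gal4-fused receptor, 24 h post-dose. DMSO served as negative control and baseline.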

[3] = molecular target: human Vitamin D Receptor (VDR), VDR (gene 7421) (UniProt P11473); test: ATG_VDR_TRANS: Attagene TRANS-FACTORIAL HepG2 Assay for human Vitamin D Receptor (VDR) (AID 2283022)
human Vitamin D Receptor (VDR), VDR (gene 7421), sequence (P11473 whole entry, looked up): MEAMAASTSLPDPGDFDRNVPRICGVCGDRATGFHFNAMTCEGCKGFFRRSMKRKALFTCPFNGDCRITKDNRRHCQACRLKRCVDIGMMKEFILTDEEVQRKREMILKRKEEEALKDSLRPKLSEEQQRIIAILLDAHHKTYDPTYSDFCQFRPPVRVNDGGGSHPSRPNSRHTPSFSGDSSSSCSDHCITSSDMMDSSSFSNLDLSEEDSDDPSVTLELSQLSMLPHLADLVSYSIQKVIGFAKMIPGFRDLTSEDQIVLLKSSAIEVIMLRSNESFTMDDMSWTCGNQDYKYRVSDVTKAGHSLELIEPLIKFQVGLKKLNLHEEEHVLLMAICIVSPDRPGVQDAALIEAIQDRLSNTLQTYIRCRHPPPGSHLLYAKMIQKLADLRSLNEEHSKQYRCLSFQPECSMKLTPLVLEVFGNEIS
Summary of the method: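 Multiplexed TRANS reporter in HepG2; 24 h treatment; reporter mRNA by RT-PCR plus capillary electrophoresis; upregulation scored relative to DMSO.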

[4] = read-out: E-selectin (Homo sapiens) (UniProt P16581); test: BSK_3C_Eselectin: BioMAP Diversity Plus: 3C Assay for Eselectin Biomarker Activity (AID 2283015; active = hit-call score of the fitted dose curve at least 0.9, where 1 is the maximum; inactive = score below 0.9); settings: primary human endothelial cells (HUVEC); actives raise or lower the signal
Summary of the method: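 Endpoint derived by bidirectional fitting against DMSO vehicle; signal is ELISA-detected E-selectin from primary HUVEC at 24 h post-dosing, with parallel SRB staining (0.1% SRB, 560 nm) flagging cytotoxicity.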

[5] = read-out: Interleukin-1 alpha (IL1a), IL1A (gene 3552); test: BSK_BE3C_IL1a: BioMAP Diversity Plus: BE3C Assay for Interleukin-1 alpha (IL1a) Biomarker Activity (AID 2283016; active = hit-call score of the fitted dose curve at least 0.9, where 1 is the maximum; inactive = score below 0.9); settings: primary human bronchial epithelial cells; actives raise or lower the signal
Summary of the method: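 IL-1a measured by ELISA after 24 h treatment of human primary bronchial epithelial cells, with gain or loss of signal fitted versus DMSO. Parallel cultures stained with SRB gauge overt cytotoxicity.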

[6] = read-out: Monocyte Chemoattractant Protein-1 (MCP1), CCL2 (gene 6347); test: BSK_3C_MCP1: BioMAP Diversity Plus: 3C Assay for Monocyte Chemoattractant Protein-1 (MCP1) Biomarker Activity (AID 2283017; active = hit-call score of the fitted dose curve at least 0.9, where 1 is the maximum; inactive = score below 0.9); settings: primary human endothelial cells (HUVEC); actives raise or lower the signal
Summary of the method: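 Using human vascular primary endothelium, researchers measured MCP-1 by ELISA 24 h after treatment, with DMSO serving as negative control for bidirectional fitting.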

[7] = read-out: Human Leukocyte Antigen - DR isotype (HLADR), HLA-DRA (gene 3122); test: BSK_3C_HLADR: BioMAP Diversity Plus: 3C Assay for Human Leukocyte Antigen - DR isotype (HLADR) Biomarker Activity (AID 2283019; active = hit-call score of the fitted dose curve at least 0.9, where 1 is the maximum; inactive = score below 0.9); settings: primary human endothelial cells (HUVEC); actives raise or lower the signal
Summary of the method: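 Compound added to primary HUVEC cultures, 24 h incubation, then HLA-DR determined by ELISA; endpoint derived by bidirectional fitting relative to DMSO negative control.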

[8] = read-out: Interleukin-8 (IL8), CXCL8 (gene 3576); test: BSK_3C_IL8: BioMAP Diversity Plus: 3C Assay for Interleukin-8 (IL8) Biomarker Activity (AID 2283020; active = hit-call score of the fitted dose curve at least 0.9, where 1 is the maximum; inactive = score below 0.9); settings: primary human endothelial cells (HUVEC); actives raise or lower the signal
Summary of the method: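 IL-8 was measured by ELISA in HUVEC cultures 24 h after chemical dosing, with gain or loss of signal fitted relative to DMSO. Parallel SRB total-protein staining tracked overt cytotoxicity.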

[9] = read-out: Monokine induced gamma interferon (MIG), CXCL9 (gene 4283); test: BSK_3C_MIG: BioMAP Diversity Plus: 3C Assay for Monokine induced gamma interferon (MIG) Biomarker Activity (AID 2283021; active = hit-call score of the fitted dose curve at least 0.9, where 1 is the maximum; inactive = score below 0.9); settings: primary human endothelial cells (HUVEC); actives raise or lower the signal
Summary of the method: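 ELISA measurement of MIG in human umbilical vein endothelial cells 24 h after treatment. Cytotoxicity tracked by SRB staining in parallel cultures; gain or loss of signal fitted relative to DMSO.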

[10] = BSK_3C_SRB: Viability Assessment in the BioMAP Diversity Plus: 3C Assay (AID 2283023; active = hit-call score of the fitted dose curve at least 0.9, where 1 is the maximum; inactive = score below 0.9;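 also: cells read 24 h after compound dosing; fitted both ways against DMSO so a hit may be signal rise or drop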); settings: primary human endothelial cells (HUVEC)
Summary of the method: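 Overt cytotoxicity is gauged in parallel confluent HUVEC cultures by SRB total-protein staining at the time of biomarker measurement, 24 h after dosing. Gain or loss of signal is fitted versus DMSO.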

[11] = read-out: Matrix Metallopeptidase 1 (MMP1), MMP1 (gene 4312); test: BSK_BE3C_MMP1: BioMAP Diversity Plus: BE3C Assay for Matrix Metallopeptidase 1 (MMP1) Biomarker Activity (AID 2283024; active = hit-call score of the fitted dose curve at least 0.9, where 1 is the maximum; inactive = score below 0.9); settings: primary human bronchial epithelial cells; actives raise or lower the signal
Summary of the method: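 ELISA measurement of MMP-1 after 24 h compound exposure of primary human bronchial epithelial cells. Changes in either direction fitted relative to DMSO; parallel SRB staining checked overt cytotoxicity.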

[12] = BSK_3C_Vis: BioMAP Diversity Plus: 3C Assay for Morphology Visualization (AID 2283025; active = hit-call score of the fitted dose curve at least 0.9, where 1 is the maximum; inactive = score below 0.9;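 also: fitted both ways so gain or loss versus DMSO counts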;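 as to AC50: light microscopy image of cell morphology used as background control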); settings: primary human endothelial cells (HUVEC)
Summary of the method: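 Light-microscopy visualization of HUVEC cultures at 24 h post-treatment, with DMSO as baseline for bidirectional fitting.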

[13] = read-out: Pselectin, SELP (gene 6403); test: BSK_4H_Pselectin: BioMAP Diversity Plus: 4H Assay for Pselectin Biomarker Activity (AID 2283026; active = hit-call score of the fitted dose curve at least 0.9, where 1 is the maximum; inactive = score below 0.9); settings: primary human endothelial cells (HUVEC); actives raise or lower the signal
Summary of the method: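 ELISA of surface P-selectin on HUVEC, 24 h after dosing, with parallel SRB staining (0.1% after 10% TCA fixation, 560 nm) for overt cytotoxicity. Activity fitted in both directions relative to DMSO.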

[14] = BSK_4H_SRB: Viability Assessment in the BioMAP Diversity Plus: 4H Assay (AID 2283027; active = hit-call score of the fitted dose curve at least 0.9, where 1 is the maximum; inactive = score below 0.9;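 also: cells exposed to compound for 24 h before staining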); settings: primary human endothelial cells (HUVEC)
Summary of the method: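 HUVEC, 24 h post-dose; 10% TCA fix, 0.1% SRB stain, A560 nm. Total protein = overt cytotoxicity, parallel to biomarker read. Bidirectional fit vs DMSO baseline.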

[15] = BSK_BE3C_SRB: Viability Assessment in the BioMAP Diversity Plus: BE3C Assay (AID 2283028; active = hit-call score of the fitted dose curve at least 0.9, where 1 is the maximum; inactive = score below 0.9); settings: primary human bronchial epithelial cells
Summary of the method: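 SRB total-protein staining (0.1%, after TCA fixation) of chemically dosed human bronchial epithelial primary cells at 24 h; DMSO serves as the negative control for bidirectional curve fitting.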

[16] = read-out: Thrombomodulin, THBD (gene 7056); test: BSK_3C_Thrombomodulin: BioMAP Diversity Plus: 3C Assay for Thrombomodulin Biomarker Activity (AID 2283029; active = hit-call score of the fitted dose curve at least 0.9, where 1 is the maximum; inactive = score below 0.9); settings: primary human endothelial cells (HUVEC); actives raise or lower the signal
Summary of the method: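 ELISA measurement of thrombomodulin on HUVEC surface 24 h after chemical dosing; activity fitted in both directions relative to DMSO vehicle.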

[17] = read-out: Urokinase-type plasminogen activator receptor (uPAR), PLAUR (gene 5329); test: BSK_4H_uPAR: BioMAP Diversity Plus: 4H Assay for Urokinase-type plasminogen activator receptor (uPAR) Biomarker Activity (AID 2283030; active = hit-call score of the fitted dose curve at least 0.9, where 1 is the maximum; inactive = score below 0.9); settings: primary human endothelial cells (HUVEC); actives raise or lower the signal
Summary of the method: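 Endpoint derived via bidirectional curve fitting against DMSO baseline; readout was ELISA detection of uPAR on umbilical vein endothelial cells at 24 h post-treatment, with SRB-stained parallel cultures assessing cytotoxicity.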

[18] = read-out: Vascular endothelial growth factor receptor 2 (Homo sapiens) (UniProt P35968); test: BSK_4H_VEGFRII: BioMAP Diversity Plus: 4H Assay for Vascular endothelial growth factor receptor 2 (VEGFR2) Biomarker Activity (AID 2283031; active = hit-call score of the fitted dose curve at least 0.9, where 1 is the maximum; inactive = score below 0.9); settings: primary human endothelial cells (HUVEC); actives raise or lower the signal
Summary of the method: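 In this multiplexed HUVEC system, biomarker ELISA was performed after 24 h chemical exposure. Parallel SRB staining (TCA fixation, 560 nm) tracked cytotoxicity; DMSO served as baseline.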

[19] = read-out: Monocyte Chemoattractant Protein-1 (MCP1), CCL2 (gene 6347); test: BSK_4H_MCP1: BioMAP Diversity Plus: 4H Assay for Monocyte Chemoattractant Protein-1 (MCP1) Biomarker Activity (AID 2283018; active = hit-call score of the fitted dose curve at least 0.9, where 1 is the maximum; inactive = score below 0.9); settings: primary human endothelial cells (HUVEC); actives raise or lower the signal
Summary of the method: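 ELISA of MCP-1 (CCL2) 24 h after chemical dosing of HUVEC in the BioMAP 4H system. Gain or loss versus DMSO fitted; parallel SRB staining (560 nm) tracked overt cytotoxicity.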

Measured: AC50

E-selectin (Homo sapiens), sequence (P16581 whole entry, looked up): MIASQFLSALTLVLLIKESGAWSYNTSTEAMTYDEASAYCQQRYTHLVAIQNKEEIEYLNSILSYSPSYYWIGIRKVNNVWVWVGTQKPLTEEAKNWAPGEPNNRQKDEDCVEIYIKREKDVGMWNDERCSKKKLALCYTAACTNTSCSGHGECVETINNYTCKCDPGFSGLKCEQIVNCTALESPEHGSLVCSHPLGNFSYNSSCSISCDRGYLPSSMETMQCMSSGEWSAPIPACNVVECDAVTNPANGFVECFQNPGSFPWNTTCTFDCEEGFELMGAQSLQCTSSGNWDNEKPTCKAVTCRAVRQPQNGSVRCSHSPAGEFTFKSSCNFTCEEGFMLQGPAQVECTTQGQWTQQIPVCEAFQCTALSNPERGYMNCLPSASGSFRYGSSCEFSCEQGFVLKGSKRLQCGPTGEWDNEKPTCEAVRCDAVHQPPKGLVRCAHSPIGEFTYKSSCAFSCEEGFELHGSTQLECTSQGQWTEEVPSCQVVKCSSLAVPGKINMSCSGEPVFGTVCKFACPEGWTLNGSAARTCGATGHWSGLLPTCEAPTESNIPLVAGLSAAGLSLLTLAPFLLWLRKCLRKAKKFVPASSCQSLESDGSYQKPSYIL

CCCCC(CC)COC(C)=O (stereo not drawn)
inactive: [1] | [2] | [3]

COc1ccccc1N=Nc1c(S(=O)(=O)O)cc2cc(S(=O)(=O)O)cc(NC(C)=O)c2c1O
inactive: [1] | [3]

CCCCCCCCCCCCCCCC(=O)OC/C=C(C)/C=C/C=C(C)/C=C/C1=C(C)CCCC1(C)C
active: [4] 14.3 µM | [6] 3.97 µM | [7] 20 µM | [8] 1.13 µM | [10] 29.5 µM | [12] 38.9 µM | [16] 20 µM
not listed: [2] | [3] | [19]
inactive: all other assays above

C=CC(C)C#N (stereo not drawn)
inactive: [1] | [2] | [3]

Cc1cc(S(=O)(=O)O)ccc1N=Nc1c(O)ccc2ccccc12
inactive: [1] | [2] | [3]

CCCC(=O)OC(C)(C)Cc1ccccc1
active: [1] 63.9 µM
inactive: [3]

O=C(O)COCC(=O)O
inactive: [1] | [2] | [3]

CSCCC=O
not listed: [2]
inactive: all other assays above

CC(C)CC(C)CC(O)CC(C)C (stereo not drawn)
inactive: [1] | [2] | [3]

C=Cc1ccc(C)cc1
inactive: [1] | [2] | [3]

CS(C)=O
inactive: [1] | [2] | [3]

C=C(C)CNCC
inactive: [1] | [2] | [3]

O=C(CC(=O)c1ccccc1)c1ccccc1
active: [2] 58.5 µM
inactive: [1] | [3]

CN1C(=O)c2ccccc2C1=O
inactive: [1] | [3]

C=C(C)C1CC=C(C)C(=O)C1 (stereo not drawn)
inactive: [1] | [3]

CCCCCCCC/C=C\CCCCCCCC(=O)OCC
inactive: [1] | [3]

CCOC(=O)[C@@H](C)Oc1ccc(Oc2nc3ccc(Cl)cc3o2)cc1
inactive: [1] | [2] | [3]

CC(=O)O[C@@H]1C[C@@H]2CC[C@@]1(C)C2(C)C
inactive: [1] | [3]

CS(=O)(=O)c1ccc(Cl)cc1
inactive: [1] | [3]

C#CC(C)N(C)C(=O)Nc1ccc(Cl)cc1 (stereo not drawn)
inactive: [1] | [2] | [3]

Cc1c(Cl)cccc1[N+](=O)[O-]
inactive: [1] | [3]
